According to PubChem BioAssay (NCI):
About 83,000 compounds went through this panel and 20% of them were active in at least one assay; those are over-represented in the sample as a whole.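 Testing used 96-well plates and a 48-hour single-concentration exposure. Example: -40 means 40% of the starting cells died.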 Activity calls are given as the source filed them. How the source made its calls: active means growth percent below 10; inactive means the rest.

tested on: HT29 colon; assay: NCI-60 one-dose screen, 48 h (100 = growth as untreated, 0 = no growth, -100 = all killed); conditions: 10 µM unless noted

Q: How did the growth turn out when `COc1ccc(C=Nc2c(C(=O)Nc3cccc(Cl)c3C)sc3nc(C)c(C(=O)/C=C/c4ccc(OC)cc4)cc23)cc1` was run?
A: The growth was 9.21% (active).

Q: How did the growth turn out when `CCOC(=O)CNC1=C(Cl)C(=O)N(Cc2ccc(Cl)cc2)C1=O` was run?
A: Its growth is 105% (inactive).

Q: Which growth does the source give for `COc1ccc(/C=C(\C(=O)NCc2cccnc2)S(=O)(=O)c2ccccc2)cc1OC` here?
A: The growth was 9.86% (active).

Q: `COc1cc2c(c(OC)c1OC)CCC(c1cccc(C(=O)Nc3ccc(Br)cc3)c1)O2` (stereo not given) was tested. Which growth did it give?
A: Its growth is 65.7% (inactive).

Q: How did the growth turn out when `Nc1cc(-c2ccc(Cl)cc2)nn1-c1nnc(/C=C/c2ccco2)c(=O)[nH]1` was run?
A: The growth was 44.2% (inactive).

Q: For `N#C/C(=C\c1ccc(-c2cccc(Cl)c2)o1)C(=O)Nc1ncc(Cc2ccc(Cl)cc2)s1`, which growth is on record?
A: The growth was 70.5% (inactive).

Q: With `CCOC(=O)c1c(C)nc2c(c1N)C(=O)C(=O)N2Cc1ccc(OC)cc1` as the compound, how does the growth read?
A: Its growth is 26.5% (inactive).

Q: How did the growth turn out when `c1csc(-c2cn3nc(-c4c[nH]c5ccccc45)sc3n2)c1` was run?
A: Its growth is 6.1% (active).

Q: `FC(F)(F)c1[nH]ncc1-c1nc2ccc3[nH]ncc3c2c2c1CCCC2` was tested. Which growth did it give?
A: Its growth is 6.93% (active).

Q: How did the growth turn out when `COc1cc(-c2nccc3[nH]c(-c4cccc5[nH]ccc45)nc23)cc(OC)c1OC` was run?
A: The growth was -3.78% (active).

Q: Which growth does the source give for `COc1ccc2[nH]cc(-c3nonc3-c3c[nH]c4ccc(Br)cc34)c2c1` here?
A: Its growth is 5.38% (active).

Q: `CC(=O)c1c(Nc2cccc(F)c2)[nH]c2c(Cl)cc(Cl)c(Cl)c2c1=O` was tested. Which growth did it give?
A: Its growth is 4.86% (active).

Q: `CCOC(=O)NC(=S)n1oc(=O)c2ccccc21` was tested. Which growth did it give?
A: Its growth is 105% (inactive).

Q: `O=S(Nc1ccccc1)c1ccc(Cl)cc1` (stereo not given) was tested. Which growth did it give?
A: The growth was 102% (inactive).

Q: `Nc1c(Br)cc2c(c1Br)Cc1cc([N+](=O)[O-])ccc1-2` was tested. Which growth did it give?
A: Its growth is 110% (inactive).
